# Test results taken from the supplement of paper PMC3334620.
# Over roughly 33,000 sequences, “E-score (-0.5 to 0.5)” has its median near -0.0034; the highest 2% begin near 0.25. Many of the other results were omitted from the sample, so the highest values are more common in it than they were.
# Molecular target: T1, Yap3 (UniProt P38749)
# T1 sequence: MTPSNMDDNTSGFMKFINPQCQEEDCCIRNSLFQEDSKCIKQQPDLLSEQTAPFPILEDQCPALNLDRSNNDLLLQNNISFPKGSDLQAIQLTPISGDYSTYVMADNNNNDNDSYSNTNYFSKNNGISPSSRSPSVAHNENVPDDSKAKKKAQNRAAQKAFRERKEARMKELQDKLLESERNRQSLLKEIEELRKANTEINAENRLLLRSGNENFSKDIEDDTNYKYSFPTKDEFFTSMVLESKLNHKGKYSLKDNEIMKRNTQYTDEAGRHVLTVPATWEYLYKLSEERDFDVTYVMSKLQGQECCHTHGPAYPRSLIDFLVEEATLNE
# Experiment: PBM E-score (8-mer binding enrichment) (E-score (-0.5 to 0.5)); higher = stronger / more preferred TF binding
# Conditions: protein concentration: 100 nM; construct: GST-full length
# Procedure, shortened: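 Bound GST-tagged yeast transcription factors, applied at about 100-200 nM to double-stranded universal all-10-mer Agilent arrays, were detected with fluorescent anti-GST. Scans were normalised with masliner. A modified Wilcoxon-Mann-Whitney statistic, the E-score, was assigned to each ungapped eight-base word pooled with its reverse complement by the Universal PBM Analysis Suite.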
row,Sequence,PBM E-score
1,CCGCCTAA,-0.155
2,ACTTTATA,0.259
3,CCGCGCGA,0.0991
4,ATTGGTTG,0.118
5,GAGGCCAC,-0.223
6,CGTATTTA,0.313
7,TTCTAAAA,0.0712
8,AAATTATG,0.208
9,CAGAGTTA,-0.0557
10,CGATGGCC,-0.0485
11,AGCTCAGG,-0.0122
12,AGCCGTGC,-0.233
13,AAATTGGT,0.244
14,AACTAGGT,0.154
15,AACGAACA,0.259
16,GGTATAAA,0.239
17,ACATGGCA,-0.0266
18,CATTAGCA,0.0386
19,AATATTCG,0.223
20,AATATCAC,0.222
21,GAATGTAA,0.221
22,AAAATCAA,0.19
23,GAAAGAGA,0.0574
24,ATACATAT,0.286
25,AAAATTGC,0.0358

row,Sequence,PBM E-score
1,CAACGGTG,-0.243
2,AGAGAGCC,-0.201
3,GGACTGTA,-0.0642
4,GTTAGTAA,0.217
5,CTGTAAGA,-0.0157
6,AGTCGACT,0.277
7,AAACGTAT,0.145
8,GTACGTAC,0.0261
9,AGCTCTAG,-0.0862
10,AAAGTACA,0.27
11,GTATAGTA,0.143
12,ATAGGGTG,-0.123
13,TGTAATAA,0.242
14,AAGTGGGT,0.0584
15,GCACTTAC,0.0227
16,ATCAGAGG,-0.132
17,TTATTAAA,0.34
18,CTTACGTC,0.0927
19,AGAGTTAG,-0.0808
20,AATATGTA,0.222
21,CTTCTGAA,0.0313
22,ATAATGGA,0.188
23,CTCGTCGA,-0.0244
24,ATCATCAT,0.139
25,TAGAGCTA,-0.0728

row,Sequence,PBM E-score
1,ACATCGAT,0.0921
2,CATGTGGC,0.0138
3,AAGTCGCG,0.146
4,ACAATCCG,0.116
5,ATTATATG,0.221
6,GAAATATC,0.0879
7,ACACATAA,0.299
8,GGGCCACC,-0.256
9,CGACAACG,0.0404
10,AATGCCAG,-0.00344
11,GAGGGATC,-0.253
12,AACCATAT,0.266
13,CATAAAAC,0.0691
14,ACAGACCG,-0.0661
15,CCTTACTA,0.281
16,AAGCGCTC,-0.0695
17,GTACGTTA,0.256
18,CAACATAA,0.297
19,AACTAACA,0.211
20,GGCAGTCA,-0.11
21,AGCTTTCC,-0.0722
22,ATTATTTC,0.302
23,GTAGACCA,-0.0918
24,AGGCCACA,-0.191
25,GTAATAAA,0.266

row,Sequence,PBM E-score
1,CTAAATAA,0.155
2,ATGTAAGC,0.264
3,ACTGATCA,0.131
4,CACAAATA,0.152
5,CATGGGCA,-0.0447
6,ATTAACAG,0.0676
7,AACAATTG,-0.0238
8,CGACGTAA,0.19
9,CTATTTAA,0.0559
10,CTTTGTAA,0.27
11,ACCTAGGG,-0.0254
12,ACTAATAA,0.303
13,GGTTAGTA,0.0941
14,ACAGATCC,0.145
15,AAATTACG,0.172
16,GGCTGCAC,-0.206
17,CTGTACGA,0.0353
18,ATATACAC,0.171
19,CATTACTC,0.221
20,TAAATAAA,0.282
21,ATACGTTA,0.0384
22,GACTAATA,0.326
23,GTGTGATA,0.203
24,CCTAGACC,-0.146
25,ATTACAAA,0.37

row,Sequence,PBM E-score
1,AAATAAGT,0.145
2,GAGCGTCC,-0.223
3,AGCTTGGC,-0.207
4,CCGAGCGC,0.00891
5,CCCCAACA,-0.111
6,ATAATTGA,0.308
7,GGTACTGA,-0.124
8,GATTTCCC,0.124
9,ATTAACTC,0.193
10,CCAATATA,0.0353
11,ATAAAGAA,0.26
12,CTAATTGA,0.0727
13,ATATTCTA,0.175
14,TTAGTAAA,0.295
15,ATATGGAC,0.0106
16,ACAAAACC,0.272
17,AATAAGAT,0.075
18,CCTGCGCA,-0.158
19,AAATACAA,0.197
20,TAAATAGA,-0.0374
21,CGCTACTA,0.264
22,TATTTCAA,0.235
23,CACGCCTA,-0.1
24,GGATATTA,0.0994
25,ATGAGTAA,0.284

row,Sequence,PBM E-score
1,ATGCGCAA,0.0772
2,GAAACTAA,0.00343
3,ACCTAAAC,0.122
4,TACTAATA,0.267
5,GCAGCAAA,-0.0366
6,GCGCGCTA,0.257
7,AATAAAAG,0.0973
8,GATTATAA,0.244
9,CTCGGAAA,0.0289
10,CCATATTA,0.24
11,TCACGTAA,0.359
12,CTGTATTC,0.128
13,AAATTAGA,0.201
14,AGAAGGTA,0.28
15,CCTTATTC,0.0232
16,AAACGGAC,-0.155
17,GTACAGGA,0.0424
18,CGAGAGGC,-0.258
19,CGGGGTAC,-0.251
20,TGTCGAAA,-0.0162
21,ATAAGCAA,0.137
22,AATGAGAT,0.266
23,AGTTGTGG,0.271
24,GCCGATCA,0.00289
25,TAATGGAA,0.256

row,Sequence,PBM E-score
1,GTCGACCA,-0.0665
2,CACGCCAA,-0.0782
3,AGTAATTA,0.307
4,ACTATTAC,0.149
5,AAGAGTAA,0.0872
6,CTATATTA,0.325
7,AGAAATGA,0.0784
8,ATCTTGCA,0.151
9,AGAATCGA,0.0567
10,ATTTAGTG,0.204
11,CATTAGTA,0.289
12,ACCAATAG,-0.0827
13,ACAGAGGT,-0.0174
14,ATCGTTTA,0.135
15,CTGTAATA,0.113
16,CGAGAACC,-0.00819
17,ACTACGTG,-0.166
18,AAAGGTCT,-0.0778
19,CACCCATG,-0.014
20,TGACGTAA,0.368
21,CATTTATC,0.198
22,CTCTAGAA,-0.214
23,TAATAAAA,0.324
24,ACCCTGTA,0.00489
25,CAATTATC,0.273

row,Sequence,PBM E-score
1,TAAAAAAA,0.0893
2,AGAATTCT,0.124
3,GCCTAATA,0.0577
4,CATACTGA,0.136
5,ACTACTAT,0.255
6,ATTCACAG,0.0188
7,CCTAATAA,0.146
8,ATATACTC,0.126
9,CCGCGCGC,0.0469
10,GATTTCGA,0.12
11,GGGCTGCA,-0.195
12,AATAGTAA,0.258
13,ACCTCTCC,-0.165
14,AAGCCTTC,-0.0737
15,CTAATAAC,0.15
16,ATTTTATC,0.235
17,CATTAATG,0.212
18,GATTGCGA,0.108
19,AAATTAAA,0.319
20,ATTTCATG,-0.0106
21,ACTAAGAT,0.255
22,AAAATTTG,0.0972
23,CGTATTAA,0.0173
24,GGTGCGGA,-0.0917
25,ACGAACTC,0.0654

row,Sequence,PBM E-score
1,CATTAATA,0.193
2,AAAAGTAG,0.105
3,AATCGCTA,-0.00025
4,AAGTACGG,-0.0366
5,AGTGCATC,-0.0272
6,CATTATGC,0.0641
7,AAGGCCAC,-0.143
8,AACTTATT,0.21
9,CTGTAGTA,0.281
10,CTATTCTC,0.134
11,ACTCGAGC,0.0632
12,ATGCTACC,0.0357
13,ACTATTCG,0.231
14,ATCGTAAG,0.137
15,CGTTTATA,0.28
16,CTTCGTAA,0.141
17,ATTAATAA,0.405
18,ATATTATC,0.149
19,AGTTTATA,0.205
20,CCCCCTAA,-0.291
21,GCACGTAA,0.0393
22,AATTACCC,0.107
23,AAATACTA,0.141
24,AGCAAACT,0.158
25,TAACCCGA,-0.0757

row,Sequence,PBM E-score
1,ATATATGG,0.259
2,ACTATGTG,-0.0195
3,GTTCGTAA,0.192
4,ATAATCAT,0.344
5,AGTAATTG,0.164
6,ATACTTAC,0.0503
7,CTTATTTA,0.11
8,GACGCGCC,-0.119
9,ATTTAGTC,0.167
10,GCGATGAC,0.0826
11,ATCATAAT,0.293
12,GAAACGAA,0.255
13,ATTTAACG,0.204
14,ATTAGAGC,0.116
15,AGCTGTAA,0.0402
16,GGTCCCAA,-0.151
17,ACGTAACG,0.208
18,AAATGAAA,0.324
19,CTACTACA,0.225
20,GCGATTAA,0.216
21,TAGTGGGA,-0.0516
22,GGAAATTA,0.332
23,ATGGGAGG,-0.0823
24,CCTAATAC,0.122
25,AATATGTG,0.273

row,Sequence,PBM E-score
1,ATAAAATC,0.207
2,ACACGGAA,0.0309
3,GATGACAC,0.132
4,CTATACTA,0.16
5,GTGAACAC,-0.156
6,AATAGTAT,0.229
7,AAATACAT,0.154
8,GACATAAC,0.22
9,AATTAGGG,-0.107
10,ACTATTAA,0.123
11,AATACACA,0.131
12,ACCTAAAA,0.0796
13,ACCTGAAG,0.00792
14,ACTTCATC,0.0677
15,AATTAGTC,0.303
16,TCTATTAA,0.188
17,AATTTAAG,0.106
18,AATAATAG,0.2
19,CAAGGTAG,-0.142
20,ATTTATTA,0.277
21,AATTACGA,0.33
22,GTATAAAA,0.287
23,TATAACAA,0.265
24,CCGCGAGG,-0.0632
25,AGCCCAGA,-0.0938

row,Sequence,PBM E-score
1,GTCAGTTA,0.113
2,GTGAGCTA,0.0321
3,ATTTTCTC,0.0752
4,AGAAATTC,0.0349
5,ATATCAAA,0.244
6,AGCAAGTG,-0.0827
7,ATCCAAAG,0.165
8,AGTAATAG,0.207
9,ATGTGGAC,-0.0215
10,TGATTAAA,0.113
11,ATTTGTTC,0.321
12,CGACAGGA,0.0296
13,AGTATGTG,0.203
14,AATAATGC,0.216
15,GGACATAA,0.0711
16,ATTGAATA,0.256
17,TATGCAGA,0.0525
18,GGCGAAAC,0.0862
19,AGTAACCC,-0.00628
20,TGGTAGAA,-0.0125
21,CAACAGAA,-0.0742
22,GTCGCGAA,-0.0136
23,ATACGTAG,0.0583
24,ATAAAGTG,0.271
25,CCACCCAA,-0.0309
